From PubChem BioAssay

Legend:
[1] = target: Tumor necrosis factor receptor superfamily member 10B (Homo sapiens) (UniProt O14763); test: viability loss of caspase-8 NB7 cells with TRAIL – with/without TRAIL, luminescence panel, confirmation (AID 651596); conditions: NB7 neuroblastoma + caspase-8, TRAIL sensitization, NB7 Caspase-8, with TRAIL, mean of runs, at 10 µM, stronger effect = higher value
[2] = as above; conditions: NB7 neuroblastoma + caspase-8, without TRAIL, NB7 Caspase-8, without TRAIL, mean of runs, at 10 µM

Chain of Tumor necrosis factor receptor superfamily member 10B (Homo sapiens) (O14763 whole entry, looked up): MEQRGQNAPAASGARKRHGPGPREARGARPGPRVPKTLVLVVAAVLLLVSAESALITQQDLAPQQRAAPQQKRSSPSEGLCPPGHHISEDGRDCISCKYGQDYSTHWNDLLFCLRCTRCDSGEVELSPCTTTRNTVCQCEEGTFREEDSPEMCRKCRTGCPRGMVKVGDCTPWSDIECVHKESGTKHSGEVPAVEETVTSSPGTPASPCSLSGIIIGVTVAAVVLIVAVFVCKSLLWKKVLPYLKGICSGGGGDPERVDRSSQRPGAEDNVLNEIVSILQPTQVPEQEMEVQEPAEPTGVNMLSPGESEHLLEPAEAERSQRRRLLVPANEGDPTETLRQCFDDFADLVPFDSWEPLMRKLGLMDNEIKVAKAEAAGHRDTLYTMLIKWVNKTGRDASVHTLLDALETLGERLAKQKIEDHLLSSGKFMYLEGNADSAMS

| SMILES | activity [1] | activity [2] |
| --- | --- | --- |
| O=C(Nc1ccc(Cl)cc1)Nc1ccccc1C(=O)O | 58.3% | 45.1% |
| CC(NC(=O)CCl)c1ccc(Cl)c(Cl)c1 (centres undefined) | 51% | 81.5% |
| COc1ccc(C(=O)Nc2ccc3[nH]ccc3c2)cc1 | 95.1% | 95.3% |
| CCc1ccc(/C=N/NC(=O)c2c[nH]c3ccccc23)s1 | 21.7% | 20.4% |
| O=C(Cn1ncc(Cl)c(Cl)c1=O)Nc1ccc2c(c1)OCO2 | 99.5% | 99.5% |
| Cn1c2ccccc2c(=O)c2ccc(C#CC3(O)CCCCC3)cc21 | 91.3% | 83.4% |
| CCOC(=O)c1cn(-c2ccc(F)c(F)c2F)c2c(F)c(F)c(F)cc2c1=O | 64% | 41.5% |
| COc1ccc(OC)c(NC(=O)c2nc(S(=O)(=O)Cc3ccccc3)ncc2Cl)c1 | 97% | 98.9% |
| COCCNC(=O)c1c[nH]c2ccc(S(=O)(=O)N3CCc4ccccc43)cc2c1=O | 74.2% | 82.7% |
| CCOc1ccc(-c2cc(C(=O)N/N=C/c3cccnc3)c3ccccc3n2)cc1 | 74.2% | 74.4% |
| O=c1c2ccccc2oc2ccc(-c3ccc4cc[nH]c4c3)cc12 | 36.5% | 35.8% |
| Cc1ccc(CN2[C@@H](Cc3ccccc3)C(=O)CS2(=O)=O)cc1 | 81% | 60.2% |
| Cc1ccccc1Nc1nn2c(=O)c3ccccc3nc2s1 | 54.2% | 62.8% |
| Cc1cccc(C)c1NC(=O)C1CCN(S(C)(=O)=O)CC1 | 0.425% | -3.45% |
| O=C(/C=C/[C@H]1O[C@@H](n2cnc3c(NC(=O)c4ccccc4)ncnc32)[C@H](O)[C@@H]1O)NCC1CCCO1 (some centres undefined) | -2.52% | -37% |
| CC(C)c1ccc2c(c1)CC[C@H]1[C@](C)(CN)CCC[C@]21C | 33.8% | 97.2% |
| Nc1c(-c2ccccc2)cnc2cc(-c3ccccc3)nn12 | 73% | 67.4% |
| O=C(NCCO)c1ccc2c3n(nc2c1)-c1ccccc1CO3 | 78.9% | 78.8% |
| CCOc1cc(CNCCc2ccc(S(N)(=O)=O)cc2)ccc1OCc1ccc(Cl)cc1 | 65.4% | 84.1% |
| N=c1cc(C2(O)CCCCC2)n2c(nc3ccccc32)s1 | 93.5% | 89% |
| CC1(C)N=C(N)N=C(N)N1c1ccc(OCC(=O)N2CCOCC2)cc1 | 62.7% | 87.2% |
| COC(=O)c1c(-c2ccccc2)csc1NC1=NS(=O)(=O)c2ccccc21 | 74.7% | 73.3% |
